Measurements reported in PubChem BioAssay (EPA / NIEHS).
Activity calls are given as the source filed them. The calls were made as follows: active = hit-call score of the fitted dose curve at least 0.9, where 1 is the maximum; inactive = score below 0.9.

What was measured:
[1] = ATG_GLI_CIS: Attagene CIS-FACTORIAL HepG2 Assay for human Zinc Finger Protein GLI1 (AID 2282945); conditions: HepG2, Attagene cis-factorial reporter mRNA, GLI element; actives raise or lower the signal
Outline: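 Transiently transfected HepG2 cells report endogenous transcription factor activity via cis-element-driven reporter units. After 24 h compound exposure, reporter mRNA was measured by RT-PCR with capillary electrophoresis; bidirectional fitting against DMSO baseline.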

[2] = ATG_GRE_CIS: Attagene CIS-FACTORIAL HepG2 Assay for human Glucocorticoid Response Elements (GRE) (AID 2282947); conditions: HepG2 GRE cis-reporter, Attagene multiplex mRNA; actives raise or lower the signal
Outline: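 Transiently transfected HepG2 cells carrying GRE cis-reporter units (endogenous TF activity) dosed 24 h; reporter mRNA quantified by RT-PCR, 6-FAM labelling, HpaI digestion and capillary electrophoresis. Bidirectional fit versus DMSO baseline.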

[3] = ATG_ISRE_CIS: Attagene CIS-FACTORIAL HepG2 Assay for human Interferon Regulatory Factor 1 (IRF1) binding to an Interferon-Stimulated Response Element (ISRE) (AID 2282948); conditions: HepG2 ISRE cis-reporter (Attagene), mRNA transcription readout; actives raise or lower the signal
Outline: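 HepG2 cells transiently transfected with multiplexed cis-promoter reporter units; after 24 h compound exposure, reporter mRNA quantified by RT-PCR, FAM labelling, HpaI digestion and capillary electrophoresis. Bidirectional fit versus DMSO baseline.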

[4] = ATG_M_32_CIS: Attagene CIS-FACTORIAL HepG2 Assay for M32 Transcription Factor (Internal Marker) (AID 2282949); conditions: HepG2 Attagene cis-factorial M32 reporter, mRNA; actives raise or lower the signal;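 also: background control marker of the multiplexed CIS panel rather than a real target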
Outline: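 Fluorescent capillary electrophoresis peaks of HpaI-digested, FAM-labelled RT-PCR reporter products give the signal. Source: transiently transfected human liver HepG2 cells, 24 h after chemical dosing; bidirectional fitting against DMSO.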

[5] = ATG_M_06_CIS: Attagene CIS-FACTORIAL HepG2 Assay for M06 Transcription Factor (Internal Marker) (AID 2282950); conditions: HepG2 Attagene CIS-FACTORIAL M06 internal marker reporter; actives raise or lower the signal
Outline: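 Internal background marker within multiplexed cis-reporter HepG2 system. Cells transiently transfected, dosed 24 h; reporter mRNA measured by RT-PCR, HpaI digestion and capillary electrophoresis. Bidirectional fit relative to DMSO.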

[6] = molecular target: Hypoxia-inducible factor 1-alpha (Homo sapiens) (UniProt Q16665); assay: ATG_HIF1a_CIS: Attagene CIS-FACTORIAL HepG2 Assay for human Hypoxia Inducible Factor 1 (HIF1A) (AID 2282951); conditions: HepG2 Attagene cis-factorial HIF1a reporter transcription; actives raise or lower the signal
Hypoxia-inducible factor 1-alpha (Homo sapiens), sequence (Q16665 whole entry, looked up): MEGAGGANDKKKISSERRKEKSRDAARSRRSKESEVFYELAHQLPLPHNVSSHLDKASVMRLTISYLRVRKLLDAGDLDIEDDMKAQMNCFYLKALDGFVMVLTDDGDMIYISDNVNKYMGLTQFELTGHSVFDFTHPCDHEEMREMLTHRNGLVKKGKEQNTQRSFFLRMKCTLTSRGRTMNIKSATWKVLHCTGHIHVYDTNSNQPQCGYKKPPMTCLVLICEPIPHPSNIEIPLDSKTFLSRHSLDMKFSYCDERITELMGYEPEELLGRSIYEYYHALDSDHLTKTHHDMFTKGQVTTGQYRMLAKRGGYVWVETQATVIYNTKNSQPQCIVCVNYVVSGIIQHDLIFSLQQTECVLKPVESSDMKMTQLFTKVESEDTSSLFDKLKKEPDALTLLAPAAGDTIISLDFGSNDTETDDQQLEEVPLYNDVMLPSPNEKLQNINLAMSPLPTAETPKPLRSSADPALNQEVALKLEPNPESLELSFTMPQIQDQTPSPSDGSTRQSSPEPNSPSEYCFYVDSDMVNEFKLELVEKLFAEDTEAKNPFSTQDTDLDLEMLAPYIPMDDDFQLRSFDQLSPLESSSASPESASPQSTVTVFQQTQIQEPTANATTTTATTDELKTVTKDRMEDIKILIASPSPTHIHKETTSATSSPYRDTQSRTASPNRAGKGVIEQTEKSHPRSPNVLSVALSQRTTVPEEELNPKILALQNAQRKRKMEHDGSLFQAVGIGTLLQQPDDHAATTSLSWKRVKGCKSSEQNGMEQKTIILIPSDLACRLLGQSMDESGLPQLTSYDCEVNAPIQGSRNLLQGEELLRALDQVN
Outline: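 HepG2, transient cis-reporter library, 24 h dosing. RNA → RT (oligo dT) → PCR → 6-FAM primer extension → HpaI → CE. Bidirectional curve fit vs DMSO.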

[7] = molecular target: Hepatocyte nuclear factor 6 (Homo sapiens) (UniProt Q9UBC0); assay: ATG_HNF6_CIS: Attagene CIS-FACTORIAL HepG2 Assay for human Hepatocyte Nuclear Factor 6 (HNF6) (AID 2282952); conditions: HepG2 Attagene cis-factorial HNF6 reporter transcription; actives raise or lower the signal
Hepatocyte nuclear factor 6 (Homo sapiens), sequence (Q9UBC0 whole entry, looked up): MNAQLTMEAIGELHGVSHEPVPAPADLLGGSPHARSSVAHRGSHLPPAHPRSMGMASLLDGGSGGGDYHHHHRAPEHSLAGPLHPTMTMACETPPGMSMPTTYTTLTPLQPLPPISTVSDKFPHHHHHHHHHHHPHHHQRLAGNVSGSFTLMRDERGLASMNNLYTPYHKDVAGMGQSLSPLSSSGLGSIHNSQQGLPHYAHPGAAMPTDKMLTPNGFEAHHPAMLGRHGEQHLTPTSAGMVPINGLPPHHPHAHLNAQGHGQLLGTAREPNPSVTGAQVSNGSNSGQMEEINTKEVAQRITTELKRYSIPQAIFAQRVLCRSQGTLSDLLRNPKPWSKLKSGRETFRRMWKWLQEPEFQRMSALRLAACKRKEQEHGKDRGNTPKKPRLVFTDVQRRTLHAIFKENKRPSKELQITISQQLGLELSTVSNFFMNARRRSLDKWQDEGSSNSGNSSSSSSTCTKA
Outline: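 Transiently transfected HepG2 cells expressing cis-regulated reporter transcription units were exposed to chemical for 24 h in a 24-well format. Reporter transcript abundance was determined by fluorescence capillary electrophoresis.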

[8] = molecular target: Heat shock factor protein 1 (Homo sapiens) (UniProt Q00613); assay: ATG_HSE_CIS: Attagene CIS-FACTORIAL HepG2 Assay for human Heat Shock Transcription Factor 1 (HSE) (AID 2282953); conditions: HepG2 HSE cis-reporter, Attagene RNA transcription; actives raise or lower the signal
Heat shock factor protein 1 (Homo sapiens), sequence (Q00613 whole entry, looked up): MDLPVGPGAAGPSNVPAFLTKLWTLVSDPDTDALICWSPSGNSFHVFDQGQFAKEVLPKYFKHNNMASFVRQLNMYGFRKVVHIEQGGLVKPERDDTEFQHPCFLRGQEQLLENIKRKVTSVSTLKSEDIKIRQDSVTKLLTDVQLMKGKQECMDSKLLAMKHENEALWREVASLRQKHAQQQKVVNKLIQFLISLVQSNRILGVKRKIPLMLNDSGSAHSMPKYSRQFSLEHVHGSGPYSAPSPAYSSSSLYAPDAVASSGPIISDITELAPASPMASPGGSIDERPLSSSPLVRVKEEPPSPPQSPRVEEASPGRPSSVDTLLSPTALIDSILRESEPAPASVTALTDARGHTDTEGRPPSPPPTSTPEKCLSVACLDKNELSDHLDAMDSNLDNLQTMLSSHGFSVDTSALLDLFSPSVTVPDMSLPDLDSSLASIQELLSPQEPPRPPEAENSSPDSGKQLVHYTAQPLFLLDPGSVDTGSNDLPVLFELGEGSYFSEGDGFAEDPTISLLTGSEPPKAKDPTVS
Outline: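 HepG2 cells transfected with cis-promoter reporter units sensing endogenous transcription factor activity; reporter mRNA quantified 24 h post-dose by RT-PCR and capillary electrophoresis of 6-FAM-labelled products. Bidirectional fitting against DMSO.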

[9] = ATG_MRE_CIS: Attagene CIS-FACTORIAL HepG2 Assay for human Metal Responsive Element (MRE) (AID 2282954); conditions: HepG2 MRE cis-reporter transcription, Attagene multiplex; actives raise or lower the signal
Outline: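 HepG2 cells transiently transfected with cis-element-driven reporter units; mRNA measured 24 h after dosing. Reporter transcripts quantified by RT-PCR, FAM labelling, HpaI digestion and capillary electrophoresis; bidirectional fit versus DMSO.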

[10] = ATG_PBREM_CIS: Attagene CIS-FACTORIAL HepG2 Assay for human Phenobarbital-responsive Enhancer Module (PBREM) (AID 2282955); conditions: HepG2 PBREM cis-reporter, Attagene multiplexed transcription; actives raise or lower the signal
Outline: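 HepG2, transient MRTU transfection, 24 h dosing; RNA → oligo(dT) RT → PCR → 6-FAM extension → HpaI → CE. Bidirectional fit vs DMSO.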

[11] = molecular target: Paired box protein Pax-6 (Homo sapiens) (UniProt P26367); assay: ATG_Pax6_CIS: Attagene CIS-FACTORIAL HepG2 Assay for human Paired Box 6 (PAX6) (AID 2282956); conditions: HepG2 CIS-FACTORIAL PAX6 reporter transcription, RNA readout; actives raise or lower the signal
Paired box protein Pax-6 (Homo sapiens), sequence (P26367 whole entry, looked up): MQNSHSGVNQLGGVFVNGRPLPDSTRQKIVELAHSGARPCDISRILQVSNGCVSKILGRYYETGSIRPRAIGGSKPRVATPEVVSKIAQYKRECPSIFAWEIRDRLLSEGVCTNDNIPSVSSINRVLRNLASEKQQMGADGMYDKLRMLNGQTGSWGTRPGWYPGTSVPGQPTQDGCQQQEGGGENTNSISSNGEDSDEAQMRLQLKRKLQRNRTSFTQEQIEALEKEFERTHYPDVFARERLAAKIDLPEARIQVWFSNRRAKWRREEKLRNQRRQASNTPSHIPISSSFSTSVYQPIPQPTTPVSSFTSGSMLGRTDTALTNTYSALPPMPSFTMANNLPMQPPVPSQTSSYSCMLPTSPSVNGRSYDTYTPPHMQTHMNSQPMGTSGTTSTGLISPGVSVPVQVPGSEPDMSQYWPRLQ
Outline: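 HepG2 cells transiently transfected with multiplexed cis-promoter reporter units (endogenous TF activity) were dosed for 24 h. Reporter mRNA was quantified by RT-PCR, 6-FAM labeling, HpaI digestion and capillary electrophoresis; bidirectional fitting versus DMSO baseline.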

[12] = ATG_PPRE_CIS: Attagene CIS-FACTORIAL HepG2 Assay for human Peroxisome Proliferator-activated Response Element (PPRE) (AID 2282958); conditions: HepG2 PPRE cis-element reporter, Attagene transcription factor profiling; actives raise or lower the signal
Outline: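 Transcript-level reporter induction in transfected HepG2 cells after 24 h chemical exposure, quantified by fluorescence from RT-PCR products separated by capillary electrophoresis.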

[13] = ATG_RORE_CIS: Attagene CIS-FACTORIAL HepG2 Assay for human RAR-related Orphan Receptor Element (RORE) (AID 2282959); conditions: HepG2 Attagene cis-factorial RORE reporter, mRNA; actives raise or lower the signal
Outline: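 Multiplexed reporter assay measuring mRNA induction from a cis promoter element in transiently transfected HepG2 cells after 24 h treatment. Detection via RT-PCR and capillary electrophoresis fluorescence; DMSO serves as baseline.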

[14] = ATG_Sox_CIS: Attagene CIS-FACTORIAL HepG2 Assay for human SRY-box transcription factor (SOX) (AID 2282960); conditions: HepG2 Attagene cis-factorial SOX reporter, mRNA; actives raise or lower the signal
Outline: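 Cells were transfected with reporter constructs under cis-regulatory promoters, then exposed to chemicals for 24 h. Reporter transcripts were quantified by fluorescence after RT-PCR and capillary electrophoresis; activity was fitted in both directions against DMSO.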

[15] = molecular target: Transcription factor Sp1 (Homo sapiens) (UniProt P08047); assay: ATG_Sp1_CIS: Attagene CIS-FACTORIAL HepG2 Assay for human Specificity Protein 1 (Sp1) (AID 2282961); conditions: HepG2 Sp1 cis-reporter transcription, actives raise or lower the signal
Transcription factor Sp1 (Homo sapiens), sequence (P08047 whole entry, looked up): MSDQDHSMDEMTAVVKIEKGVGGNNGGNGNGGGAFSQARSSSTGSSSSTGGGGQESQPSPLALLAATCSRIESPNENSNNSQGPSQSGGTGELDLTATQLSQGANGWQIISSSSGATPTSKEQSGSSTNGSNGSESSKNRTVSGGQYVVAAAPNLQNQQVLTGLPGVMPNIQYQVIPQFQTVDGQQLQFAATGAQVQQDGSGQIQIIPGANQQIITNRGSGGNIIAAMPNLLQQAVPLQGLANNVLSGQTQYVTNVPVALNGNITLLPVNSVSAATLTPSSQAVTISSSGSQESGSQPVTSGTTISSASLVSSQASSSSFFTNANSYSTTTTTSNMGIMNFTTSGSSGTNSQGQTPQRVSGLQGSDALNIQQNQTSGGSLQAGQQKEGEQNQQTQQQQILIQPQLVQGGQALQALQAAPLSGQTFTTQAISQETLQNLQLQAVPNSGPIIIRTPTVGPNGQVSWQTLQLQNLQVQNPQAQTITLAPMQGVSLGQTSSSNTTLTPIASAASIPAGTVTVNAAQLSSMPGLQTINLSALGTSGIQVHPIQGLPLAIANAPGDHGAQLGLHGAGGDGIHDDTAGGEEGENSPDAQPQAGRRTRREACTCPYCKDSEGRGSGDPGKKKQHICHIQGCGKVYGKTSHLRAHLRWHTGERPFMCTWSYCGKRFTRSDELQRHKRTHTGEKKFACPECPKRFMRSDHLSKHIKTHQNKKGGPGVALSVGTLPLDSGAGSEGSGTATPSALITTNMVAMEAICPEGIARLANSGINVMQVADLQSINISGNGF
Outline: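 Measures mRNA induction of an Sp1-linked reporter in HepG2 cells 24 h post-dosing. Multiplexed reporters read by RT-PCR and capillary electrophoresis; DMSO serves as negative control and baseline.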

[16] = ATG_SREBP_CIS: Attagene CIS-FACTORIAL HepG2 Assay for human Sterol Regulatory Element Binding (SREBP) (AID 2282962); conditions: HepG2 Attagene cis-factorial SREBP reporter, mRNA; actives raise or lower the signal
Outline: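 HepG2 cells transiently transfected with multiplexed cis-element reporter units report endogenous transcription factor activity. After 24 h of chemical exposure, reporter mRNA was quantified by RT-PCR, 6-FAM labelling, HpaI digestion and capillary electrophoresis; bidirectional fits used DMSO as baseline.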

[17] = molecular target: Signal transducer and activator of transcription 3 (Homo sapiens) (UniProt P40763); assay: ATG_STAT3_CIS: Attagene CIS-FACTORIAL HepG2 Assay for human Signal Transducer and Activator of Transcription 3 (STAT3) (AID 2282963); conditions: HepG2, Attagene cis-factorial STAT3 reporter transcription; actives raise or lower the signal
Signal transducer and activator of transcription 3 (Homo sapiens), sequence (P40763 whole entry, looked up): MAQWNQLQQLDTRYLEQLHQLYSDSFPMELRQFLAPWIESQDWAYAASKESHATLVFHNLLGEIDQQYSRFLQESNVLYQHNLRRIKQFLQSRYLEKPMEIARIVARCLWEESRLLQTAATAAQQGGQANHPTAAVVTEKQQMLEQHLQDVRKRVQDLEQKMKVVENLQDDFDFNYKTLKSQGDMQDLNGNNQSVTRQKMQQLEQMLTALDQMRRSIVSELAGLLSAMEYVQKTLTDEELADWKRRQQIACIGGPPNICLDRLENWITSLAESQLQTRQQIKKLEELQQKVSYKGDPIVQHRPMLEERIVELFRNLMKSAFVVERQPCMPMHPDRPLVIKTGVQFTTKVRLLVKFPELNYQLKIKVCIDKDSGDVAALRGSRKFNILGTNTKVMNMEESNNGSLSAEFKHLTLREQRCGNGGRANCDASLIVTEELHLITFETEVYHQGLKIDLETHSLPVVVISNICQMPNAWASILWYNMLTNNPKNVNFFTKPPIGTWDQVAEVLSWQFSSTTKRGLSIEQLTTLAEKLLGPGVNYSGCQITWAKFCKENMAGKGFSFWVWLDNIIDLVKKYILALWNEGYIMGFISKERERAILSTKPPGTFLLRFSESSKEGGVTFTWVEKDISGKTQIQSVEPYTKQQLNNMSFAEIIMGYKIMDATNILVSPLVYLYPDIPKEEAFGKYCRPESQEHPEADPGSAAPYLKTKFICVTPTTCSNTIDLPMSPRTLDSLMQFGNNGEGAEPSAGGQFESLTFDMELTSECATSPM
Outline: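 HepG2 cells transiently transfected with multiple cis-element-driven reporter units report endogenous transcription factor activity. After 24 h compound exposure, reporter mRNA is measured by RT-PCR, 6-FAM labelling, HpaI digestion and capillary electrophoresis. Fitted bidirectionally versus DMSO.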

[18] = ATG_TA_CIS: Attagene CIS-FACTORIAL HepG2 Assay for human TA Basal Promoter (AID 2282964); conditions: HepG2 Attagene CIS-factorial TA basal promoter reporter; actives raise or lower the signal
Outline: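 HepG2 cells transiently transfected with multiple reporter units under cis promoter elements, reporting endogenous transcription factor activity; this endpoint tracks the TA basal promoter as background control. Reporter mRNA after 24 h dosing measured by RT-PCR/capillary electrophoresis; bidirectional fits versus DMSO.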

[19] = ATG_PXRE_CIS: Attagene CIS-FACTORIAL HepG2 Assay for human Pregnane X Receptor Element (PXRE) (AID 2282957); conditions: HepG2 Attagene CIS-FACTORIAL PXRE reporter, mRNA; actives raise or lower the signal
Outline: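 Cis-element reporter mRNA in human hepatoma HepG2 cells is measured 24 h post-dosing by RT-PCR, primer-extension labeling and capillary electrophoresis; gain or loss of signal is fitted relative to DMSO.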

[20] = molecular target: Bile acid receptor (Homo sapiens) (UniProt Q96RI1); assay: ATG_IR1_CIS: Attagene CIS-FACTORIAL HepG2 Assay for human Nuclear Receptor Subfamily 1 Group H Member 4 (NR1H4), IR1 submotif (AID 2282946); conditions: IR1 reporter transcription, actives raise or lower the signal
Bile acid receptor (Homo sapiens), sequence (Q96RI1 whole entry, looked up): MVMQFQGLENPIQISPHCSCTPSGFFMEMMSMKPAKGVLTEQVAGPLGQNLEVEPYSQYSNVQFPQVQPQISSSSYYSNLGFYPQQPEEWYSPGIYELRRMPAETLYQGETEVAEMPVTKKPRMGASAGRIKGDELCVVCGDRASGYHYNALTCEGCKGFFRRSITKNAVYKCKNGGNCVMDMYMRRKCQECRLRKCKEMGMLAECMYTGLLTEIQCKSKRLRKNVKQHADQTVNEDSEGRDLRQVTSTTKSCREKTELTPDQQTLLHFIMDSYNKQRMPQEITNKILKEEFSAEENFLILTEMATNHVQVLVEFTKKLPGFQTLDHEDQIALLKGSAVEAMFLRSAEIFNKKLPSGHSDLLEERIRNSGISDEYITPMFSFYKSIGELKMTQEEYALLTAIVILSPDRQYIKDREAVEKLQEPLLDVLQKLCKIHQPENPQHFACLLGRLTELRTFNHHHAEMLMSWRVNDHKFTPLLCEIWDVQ
Outline: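 HepG2 cells transiently transfected with multiple cis-promoter-driven reporter units to measure endogenous transcription factor activity; 24 h exposure. Reporter mRNA read by RT-PCR, FAM labelling, HpaI digestion and capillary electrophoresis. Bidirectional fit versus DMSO.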

Measured: AC50

Cc1cccc(C)c1
inactive: [1] | [2] | [3] | [4] | [5] | [6] | [7] | [8] | [9] | [10] | [11] | [12] | [13] | [14] | [15] | [16] | [17] | [18]

O=C(C=Cc1ccccc1)OCCCc1ccccc1
inactive: [1] | [2] | [3] | [4] | [5] | [6] | [7] | [8] | [9] | [10] | [13] | [14] | [15] | [16] | [17] | [18]
active: [19] 19.9 µM

CCOC(=O)COC(=O)c1ccccc1C(=O)OCC
inactive: [1] | [2] | [3] | [4] | [5] | [6] | [7] | [8] | [9] | [10] | [11] | [12] | [13] | [14] | [15] | [16] | [17] | [18]
active: [19] 50.1 µM

CCCCCCCCCCCCN1CCOCC1
inactive: [1] | [2] | [3] | [4] | [5] | [6] | [7] | [8] | [9] | [11] | [12] | [13] | [14] | [15] | [16] | [17] | [18]

CC12CCC(C1)C(C)(C)C2O (configuration not stated)
inactive: [1] | [20] | [3] | [4] | [5] | [6] | [7] | [8] | [9] | [19] | [12] | [13] | [14] | [15] | [17] | [18]

CCCCCCC(O)CCOC(C)=O (configuration not stated)
active: [19] 18.6 µM
inactive: [1] | [20] | [4] | [5] | [6] | [7] | [9] | [11] | [12] | [13] | [14] | [15] | [16] | [17]

Cc1cc(O)c(C)c(C)c1O
active: [19] 9.14 µM
inactive: [1] | [2] | [3] | [4] | [5] | [6] | [7] | [8] | [9] | [10] | [11] | [12] | [13] | [14] | [15] | [16] | [17] | [18]

C1CCCNCC1
inactive: [1] | [2] | [3] | [4] | [5] | [6] | [7] | [8] | [9] | [12] | [13] | [14] | [15] | [16] | [17]
active: [19] 27.3 µM
